Screening results as filed in PubChem BioAssay.
D1 mod = D1 dopamine receptor (human) allosteric modulation | HEK293 D1, CRE-luciferase, dopamine EC30 potentiation; actives deviate in either direction | B-score at 10 µM | actives 5.9% (n = 58,000);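 active = luminescence count or its row- and column-corrected plate score outside the 99.7% band of the plate's sample wells, on either side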
EphB4 ephrin blk = EphB4-ephrin-B2 interaction antagonism; P54760; EphB4 LBD / TNYL-RAW-Alexa532 peptide, fluorescence polarization; inhibition, % at 7 µM; actives 0.15% (n = 97,000); AID 720;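 active = inhibition above the screen-wide mean inhibition plus 3 SD, cut at about 15% in these data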;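 note: 0% = DMSO wells and 100% = excess unlabeled TNYL-RAW peptide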
DAT uptake mod = changed human dopamine transporter uptake under cocaine IC80. Q01959. LLC-PK1 hDAT cells, [14C]-dopamine uptake with cocaine IC80; actives deviate in either direction. B-score at 10 µM. actives 1.3% (n = 110,000). AID 449768;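 active = Z score or B-score, a plate-position-corrected score, falls beyond the plate's 99.7% confidence bounds, in either direction; inactive = both scores lie inside the 99.7% bounds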;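 note: scored against the spread of the other compound wells on the same plate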
Target sequence (Q01959 whole entry, looked up): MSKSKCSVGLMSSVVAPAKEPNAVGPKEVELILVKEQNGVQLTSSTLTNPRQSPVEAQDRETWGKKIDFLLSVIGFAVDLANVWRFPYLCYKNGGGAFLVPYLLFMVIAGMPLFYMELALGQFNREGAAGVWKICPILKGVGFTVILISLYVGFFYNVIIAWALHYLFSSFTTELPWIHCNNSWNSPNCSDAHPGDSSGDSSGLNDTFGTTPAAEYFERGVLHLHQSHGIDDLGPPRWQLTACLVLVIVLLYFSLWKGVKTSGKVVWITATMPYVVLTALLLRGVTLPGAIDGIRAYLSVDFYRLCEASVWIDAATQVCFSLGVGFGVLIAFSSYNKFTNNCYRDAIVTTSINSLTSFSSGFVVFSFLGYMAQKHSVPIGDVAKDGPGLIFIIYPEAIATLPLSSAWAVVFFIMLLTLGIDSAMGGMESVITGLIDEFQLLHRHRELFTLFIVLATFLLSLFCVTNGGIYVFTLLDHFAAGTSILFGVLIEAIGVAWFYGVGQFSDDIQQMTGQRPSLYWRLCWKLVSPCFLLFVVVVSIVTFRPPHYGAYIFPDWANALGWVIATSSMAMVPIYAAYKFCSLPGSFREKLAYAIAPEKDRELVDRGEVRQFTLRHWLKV
D1 mod confirm = confirmation of human D1 dopamine receptor allosteric modulators; shares compounds with D1 mod; HEK293 D1 CRE-luciferase, dopamine EC30 potentiation; hits give high values; luminescence at 10 µM; actives 88% (n = 2,200);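 active = luminescence in either of two replicates above the same-plate mean plus 3 SD of the low-dose dopamine control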
D1 ag no DA = secondary test of D1 modulators: activity without dopamine; shares compounds with D1 mod; HEK293 D1 CRE-luciferase, luminescence, no dopamine; hits give high values; luminescence at 10 µM; actives 0.8% (n = 1,900); in the data active = luminescence above about 3900
Isoprot counter = alters isoproterenol CRE-luciferase response in HEK293 cells | actives 63% (n = 2,200) | HEK293 D1 CRE-luciferase, isoproterenol EC30 counter-screen | AID 647 | calls only at 10 µM | shares compounds with D1 mod;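 active = luminescence in either replicate above plate mean of wells with a partly effective reference agonist dose plus 3 SD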;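 note: isoproterenol raises cAMP through native beta-adrenoceptor Gs so signal bypasses D1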
The depositor's hits bear a star; i = inactive; nt = no result given; + = active, no number. Shown is part of a subset that was picked to be rich in hits.

SMILES	D1 mod	EphB4 ephrin blk	DAT uptake mod	D1 mod confirm	D1 ag no DA	Isoprot counter
Cc1cc(C(=O)CSc2nnc(Nc3ccccc3)s2)c(C)n1CC1CCCO1 (stereo unspecified)	-0.48	-2	-0.35	nt	nt	nt
Cc1cccc(C(=O)N[C@@H]2c3ccccc3C[C@@H]2O)n1	nt	nt	-0.25	nt	nt	nt
O=C(NCc1ccc2c(c1)OCO2)c1cccc2c1C(=O)N(C1CCCCC1)C2	6*	3	-0.42	10552*	1592	+
Cc1ccc(C(C)C)c(OCC(=O)Nc2ccccc2N2CCN(C)CC2)c1	nt	7	1.3	nt	nt	nt
COC(=O)c1ccc(CSc2ncnc3ccccc23)o1	4.5*	2	-1	9672*	nt	+
O=C(CSc1nc2c(cnn2-c2ccccc2)c(=O)[nH]1)N1CCOCC1	0.22	-3	0.0058	nt	nt	nt
CCn1nc(NC(=O)c2ccncc2)c2cc3cccc(C)c3nc21	0.66	6	0.018	nt	nt	nt
O=C1c2ccccc2S(=O)(=O)c2cc(C(=O)N3CCN(C(=O)c4ccccc4)CC3)ccc21	nt	nt	1.4	nt	nt	nt
CN(C)c1ccc(/C=[N+](\[O-])C2SC(=S)N(C)C2(C)C)cc1 (stereo unspecified)	-0.57	1	-0.48	nt	nt	nt
CC1CCN(C(=O)CSc2nncn2-c2ccccn2)CC1	0.94	-2	-0.46	nt	nt	nt
CCCN1Cc2cccc(C(=O)Nc3cc(OC)cc(OC)c3)c2C1=O	0.026	3	-0.34	nt	nt	nt
Cc1cccc(CSC2=NCCN2C(=O)c2ccco2)c1	3.8*	5	1.4	9944*	1728	i
COC(CNc1cc(=O)oc2ccccc12)OC	nt	-2	-0.18	nt	nt	nt
O=P(O)(O)CCP(=O)(c1ccccc1)c1ccccc1	nt	-2	-2.5*	nt	nt	nt
CCCc1[nH]nc2c1C(c1cc(OC)cc(OC)c1)C(C#N)=C(N)O2 (stereo unspecified)	nt	1	-0.39	nt	nt	nt
CC1CCN(S(=O)(=O)c2ccc3c(c2)oc(=O)n3CC(=O)N2CCc3ccccc3C2)CC1	nt	-1	0.0015	nt	nt	nt
CC(C)C(NS(=O)(=O)c1ccc2c3c(cccc13)C(=O)N2)C(=O)O (stereo unspecified)	7*	3	0.029	5048	nt	i
COc1ccccc1-c1cc2nc(C)c(CCC(=O)NC(C)CCc3ccco3)c(C)n2n1 (stereo unspecified)	nt	2	1	nt	nt	nt
Nc1nc2n(n1)C(c1cccc(Cl)c1)CC(c1ccc(F)cc1)N2 (stereo unspecified)	13*	0	-0.087	13312*	nt	+
CCOC(=O)c1c(C)nc(-c2ccccc2)nc1N	4.1*	-3	0.59	8680*	1600	+
COc1ccc(CNc2ccc(S(N)(=O)=O)cc2)c(OC)c1OC	5.3*	2	0.84	7284*	1472	+
CCOc1c(Br)cc(C2NS(=O)(=O)N=C3CCCCCN32)cc1OC (stereo unspecified)	1.1	2	0.013	nt	nt	nt
CC(=O)C1=C(c2ccccc2)NC(=O)NC1c1ccccc1OCC(=O)NCc1ccccc1 (stereo unspecified)	nt	3	0.72	nt	nt	nt
N#Cc1nc(-c2ccco2)oc1NCCc1ccccc1	5.5*	0	0.43	13580*	1764	+
Cc1ccc(S(=O)(=O)NC(CC(=O)O)c2ccccc2)c(C)c1 (stereo unspecified)	-0.2	-1	-0.29	nt	nt	nt
SMILES	D1 mod	EphB4 ephrin blk	DAT uptake mod	D1 mod confirm	D1 ag no DA	Isoprot counter
CCOc1cc(S(=O)(=O)N2CCCCCC2)ccc1F	nt	9	-0.01	nt	nt	nt
C#Cc1ccc([C@@H]2C=C(C(=O)O)O[C@H](OCC)[C@H]2CCCO)cc1	nt	nt	0.29	nt	nt	nt
Cc1nc(CSc2nnc3scc(-c4ccccc4)n23)cs1	10*	5	0.89	21372*	1512	+
Cc1nn(-c2ccccc2)c(C)c1NS(=O)(=O)c1ccccc1	-0.51	0	0.45	nt	nt	nt
COc1ccc(C2c3sc(=O)[nH]c3SC3C4CCC(C4)C23)cc1 (stereo unspecified)	16*	2	0.31	27840*	1724	+
O=C(Nc1ccc(Cl)cc1)NC1CCCCC1Cc1ccco1 (stereo unspecified)	nt	-1	-1.6	nt	nt	nt
O=C(CCn1c(=O)c2ccccc2n(Cc2ccccc2)c1=O)NCc1ccc2c(c1)OCO2	nt	1	nt	nt	nt	nt
Cc1ccccc1NC(=O)N1CCCC(c2nc(-c3ccc(C(C)C)cc3)no2)C1 (stereo unspecified)	1.1	-1	-1.7	nt	nt	nt
C=CCSc1nncn1/N=C/c1ccc(OC)cc1	-0.17	-1	-2.1	nt	nt	nt
CCCCN(C)C(=O)c1c[nH]c2ccc(S(=O)(=O)N3CCOCC3)cc2c1=O	0.56	nt	0.021	nt	nt	nt
Cn1nc(OC(=O)Nc2ccc(F)cc2)cc1C(F)(F)F	nt	5	-0.31	nt	nt	nt
COc1ccc(C2/C=C\CN(C(=O)c3ccc(C)cc3)[C@H](Cc3ccccc3)C(=O)N2Cc2ccc(F)cc2)cc1 (stereo partly specified)	nt	nt	0.47	nt	nt	nt
COc1ccc(OC)c(C2CC(=O)c3c([nH]c(C(=O)OC(C)C)c3C)C2)c1 (stereo unspecified)	2.8*	4	-0.12	9020*	2012	+
Cc1ccc(-n2ncc(C#N)c2/N=C/N2CCCCCC2)cc1	20*	nt	0.46	17800*	1536	+
CCCCCC(=O)NC(NC(=S)N1CCOCC1)C(Cl)(Cl)Cl (stereo unspecified)	nt	7	-1	nt	nt	nt
CSCCC(NS(=O)(=O)c1ccc(Cl)cc1)C(=O)OCC(=O)NC1CC1 (stereo unspecified)	nt	2	-1.3	nt	nt	nt
CCn1c(SCC(=O)Nc2ccc(N(C)C)cc2)nnc1-c1cccc(C)c1	-0.72	-1	1.1	nt	nt	nt
O=C(Nc1ccc(-c2nc3cc(Cl)ccc3o2)cc1)C1CCCO1 (stereo unspecified)	nt	10	0.81	nt	nt	nt
NCCS(=O)(=O)O	nt	nt	-0.045	nt	nt	nt
Cc1ccc(NC(=O)c2cc(S(=O)(=O)c3ccccc3)ccc2Cl)cc1	nt	-2	-0.27	nt	nt	nt
CCOC(=O)C(Sc1nnc2c3ccccc3n(CC)c2n1)C(=O)OCC	5.2*	4	-0.74	11136*	1560	+
CC(C)C(NC(=O)COc1ccc2ccccc2c1)C(=O)N/N=C/C=C/c1ccccc1 (stereo unspecified)	nt	-3	0.26	nt	nt	nt
O=C(Cn1cnc2ccc(Br)cc2c1=O)c1cccs1	nt	-4	0.41	nt	nt	nt
C=CCOc1nc(N2CCCC2)nc(N2CCCC2)n1	24*	-6	1.6	26540*	1648	+
Cc1nc2ccc(NS(=O)(=O)c3ccc4c(c3)OCCO4)cc2s1	nt	1	-1.2	nt	nt	nt
SMILES	D1 mod	EphB4 ephrin blk	DAT uptake mod	D1 mod confirm	D1 ag no DA	Isoprot counter
Nc1nc(C2CC2)c(Sc2sc(N)nc2C2CC2)s1	10*	5	0.23	11736*	1620	+
Cc1ccc(C(=O)N(c2ccccc2)C2CC(C)N(C(=O)c3ccco3)c3ccccc32)cc1 (stereo unspecified)	nt	2	0	nt	nt	nt
Cn1cnnc1SCC(=O)Nc1ccc2nc(SCc3ccccc3F)sc2c1	nt	-2	2.3	nt	nt	nt
CCC(=O)n1nc(NCc2ccc(OC)c(OC)c2)nc1NCc1ccc(OC)c(OC)c1	6*	-7	nt	15072*	nt	+
CCn1cc(C(=O)OCC(=O)OC2CC(C)CCC2C(C)C)c(=O)c2ccc(C)nc21 (stereo unspecified)	6.4*	1	0.13	9780*	1408	i
c1ccc2c(c1)nc(Nc1ccc3c(c1)OCO3)c1nnnn12	8.6*	nt	0.37	10812*	1496	+
Cc1sc2nc(C3CC3)nc(NCCNS(C)(=O)=O)c2c1C	6.5*	4	-0.62	10452*	1764	i
CCOc1ccc(N2C(=O)CC(N3CCN(C(=O)CN4CCCC4)CC3)C2=O)cc1 (stereo unspecified)	nt	5	-0.078	nt	nt	nt
